# From PubChem BioAssay
# This is a sample that favours compounds with a hit; in the whole collection about 9.3% have one here.
# SMN2 splice up: increases expression of the SMN2 splice variant. HEK293 SMN2-luciferase splicing reporter, luminescence, 30-36 h. AID 1458. Potency, µM (top dose mostly 46.1 µM), inactives show top-dose activity change, positive = activation, actives largely listed as activators. 210,000 compounds, 2.8% hits; note: % of control where 0% means no effect; nearly all actives have a fitted effect of over 55% in size
#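 HEK293 cells carry an SMN2 minigene-luciferase reporter in which exon 7 inclusion puts luciferase in frame. Cells were seeded at 2000 cells/well, attached for 10-12 hours, then exposed to compounds for 30-36 hours at 37C before ONE-Glo luminescence.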
# ELG1 genotox: inducers of genotoxicity in HEK293T ELG1-luciferase cells. AID 504466. 330,000 compounds, 1.3% hits. Potency, µM (top dose mostly 46 µM), without a hit: top-dose activity change, positive = activation, usual class: activators. HEK293T ELG1-luciferase reporter, luminescence, 16 h; note: % of control where 0% means no effect; nearly all actives have a fitted effect of over 60% in size
#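 Genotoxic stress is detected as increased luminescence from luciferase-tagged ELG1 in HEK293T cells, measured with ONE-Glo after a 16 hr treatment at 37 °C.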
# Rab9 prom act: activates the Rab9 promoter. 320,000 compounds, 2.8% hits. AID 485297. Huh7 Rab9 promoter-luciferase reporter, luminescence, 24 h. Potency, µM (top dose mostly 9.22 µM), for inactives: top-dose activation, negative = inhibition, actives largely listed as activators; note: % of control where 0% means no effect; nearly all actives have a fitted effect of over 60% in size
#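 Huh7 cells stably carrying Rab9 promoter–luciferase reporter, plated 1500 cells/well, compound added after 2 h and incubated 24 h at 37 °C; luciferase luminescence then read after 10 min with detection reagent.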
# FLuc counter: counter-screen for miR-21 project: firefly luciferase inhibitors or activators | AID 588342 | 360,000 compounds, 6.9% hits | Potency, µM (series often up to 57.5 µM), without a hit: top-dose activity change, negative = inhibition, usual class: inhibitors | purified FLuc, Km substrates, luminescence inhibition;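 note: plate controls were vehicle for no effect and reference inhibitor for full effect; nearly all actives have a fitted effect of over 55% in size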
# Target sequence (P08659 whole entry, looked up): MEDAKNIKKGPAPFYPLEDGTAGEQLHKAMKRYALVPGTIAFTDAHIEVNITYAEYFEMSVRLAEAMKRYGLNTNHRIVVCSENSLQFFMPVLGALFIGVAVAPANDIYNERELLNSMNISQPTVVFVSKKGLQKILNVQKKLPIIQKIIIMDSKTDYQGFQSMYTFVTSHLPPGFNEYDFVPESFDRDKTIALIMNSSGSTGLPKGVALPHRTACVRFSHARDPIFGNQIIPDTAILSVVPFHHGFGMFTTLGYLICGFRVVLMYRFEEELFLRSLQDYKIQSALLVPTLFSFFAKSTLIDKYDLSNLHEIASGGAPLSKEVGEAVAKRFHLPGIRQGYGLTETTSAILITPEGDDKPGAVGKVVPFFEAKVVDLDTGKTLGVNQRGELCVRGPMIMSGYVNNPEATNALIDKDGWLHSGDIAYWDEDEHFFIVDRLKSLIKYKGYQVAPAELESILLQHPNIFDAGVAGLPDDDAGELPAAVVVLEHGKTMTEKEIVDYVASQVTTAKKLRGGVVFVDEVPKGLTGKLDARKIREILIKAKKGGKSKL
#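 Purified P. pyralis luciferase, 10 nM final, with Km-level 10 uM D-luciferin and 10 uM ATP in 50 mM Tris acetate pH 7.5, 10 mM Mg acetate, 0.01% Tween-20, 0.05% BSA; 6-point qHTS titration about 60 µM downward; luminescence read.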
# ELG1 repair inh: ELG1-dependent DNA repair inhibition; HEK293T ELG1-luciferase reporter, luminescence, 16 h; DNA damage induced by 5-fluorouridine; Potency, µM (doses to about 46.1 µM), for the others: top-dose activity change, negative = inhibition, most hits filed as inhibitors; 330,000 compounds, 2.3% hits; AID 504467; note: % is set by controls: 0 for no effect and ±100 for the full control effect; nearly all actives have a fitted effect of over 55% in size
#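 In this reporter screen, reduction of luminescence relative to DMSO vehicle indicated activity. Compounds and 5-fluorouridine were added together to 2,000 cells per well, incubated for 16 hr at 37 °C, then developed with ONE-Glo.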
# NPC1 promoter act: activators of NPC1 promoter | Huh7 NPC1 promoter luciferase reporter, 24 h | Potency, µM (doses to about 9.22 µM), inactives show at the highest dose activation, most hits filed as activators | 320,000 compounds, 2.4% hits | AID 485313; note: % of control where 0% means no effect; nearly all actives have a fitted effect of over 60% in size
#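 Stable NPC1-promoter luciferase Huh7 line; cpd (DMSO) 24 h, 37 °C, 5% CO2; Amplite luciferase reagent 10 min RT; luminescence readout. qHTS format.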
# The depositor's hits bear a star; ? = inconclusive; . = no result given; [ ] = remark or other dose. Calls come from the whole dose curve; as a rule, active = well fitted curve in the direction sought with a large enough effect; inconclusive = small, poorly fitted or top-dose-only effect, or another doubt; inactive = no such curve, though single readings can be large; an effect the other way counts as inactive or inconclusive. Potency is the fitted concentration of half-maximal effect.
SMILES,SMN2 splice up,ELG1 genotox,Rab9 prom act,FLuc counter,ELG1 repair inh,NPC1 promoter act
Fc1ccccc1-c1nc(-c2ccc(Br)o2)no1,.,?,?,0.85µM*,?,0.5µM*
COc1ccc(-c2cccc(NS(=O)(=O)c3cccc([N+](=O)[O-])c3)c2)nn1,.,-1%,-3%,-15%,1%,0%
CC(=O)c1ccc(OCCCOc2cccc3cccnc23)cc1,.,-7%,-2%,-12%,13%,-9%
C=CC1=C2C=C(C3CC3)N(CCCCO)C=C2C(=O)C(C)(OC(=O)c2ccco2)C1=O (stereo unspecified),-2%[9.22 µM],.,.,.,.,.
CCOC(=O)N1CCN(CC(=O)Nc2c(C(=O)OC)[nH]c3cc(C)ccc23)CC1,3%,-5%,-2%,0%,-19%,1%
CN(C)CCN(Cc1cc2cc3c(cc2nc1Cl)OCO3)C(=O)c1ccco1,.,1%,0%,3%,8%,-1%
c1ccc(CCc2nc(-c3ccccc3)no2)cc1,28%,?,?,12µM*,?,?
O=C(c1cc(-c2ccc3c(c2)OCO3)on1)N1CCCCC1,.,0.12µM*,0.5µM*,0.85µM*,?,0.32µM*
COc1ccc(NC(=O)COC(=O)CCCOc2ccc(Cl)cc2Cl)cc1Cl,8%,8%,2%,15µM*,?,-3%
CCOc1ncccc1C(=O)OCC(=O)c1ccc(C)c(C)c1,?,9%,?,11µM*,8%,?
O=C(/C=C/c1ccccc1Cl)c1cccnc1,-18%,14%,1%,17µM*,?,-4%
CCOC(=O)c1ccc(CNC(=O)c2cc(COc3ccccc3SC)on2)o1,.,?,?,8.5µM*,?,2.5µM*
O=C1C2C3C=CC(CO)(O3)C2C(=O)N1c1ccc(-c2ccccc2)cc1 (stereo unspecified),17%,?,10%,19µM*,?,13%
COc1cccc(C(=O)OCC(=O)c2c(N)n(C)c(=O)n(C)c2=O)c1,.,3%,1%,.,45%,-1%
Cc1ccc(/C=N/NC(=O)c2ccccn2)o1,?,?,?,24µM*,?,?
CCCn1c(SCC(=O)Nc2nnc(CC)s2)nc2c1c(=O)n(C)c(=O)n2C,-13%,-1%,2%,1%,-5%,-3%
O=C(Cc1c(F)cccc1Cl)Nc1nc2ccccc2s1,-6%,9%,?,27µM*,?,20%
CCOC(=O)N1CCC(NC(=O)c2ccc3c(Cl)c4c(nc3c2)CCCC4)CC1,-22%,-4%,-4%,-2%,?,-3%
COc1cc(/C=C2\SC(=S)NC2=O)ccc1OS(=O)(=O)c1ccccc1,-44%,-8%,-3%,?,-15%,-4%
O=c1n(-c2ccc(Br)cc2)cnn1-c1ncccc1[N+](=O)[O-],13µM*,?,2µM*,17µM*,?,?
CC1(C)CC(=O)C2=C(C1)NC1=C(C(=O)c3ccccc31)C2c1ccccc1 (stereo unspecified),-3%[1.84 µM],-7%,1%,-16%,26µM*,-3%
CCOc1ccc(NC(=O)CN2C(=O)CSC(C)C2=O)cc1 (stereo unspecified),9%,-2%,-2%,17µM*,-18%,-1%
CC(=O)Nc1cccc(NC(=O)c2ccco2)c1,22%,-1%,0%,-11%,1%,0%
O=C(Nc1ccc(CN2CCOCC2)cc1)c1ccco1,.,?,1.4µM*,21µM*,?,2µM*
CCN(CC)C1=CC(=[N+]2CCCC2)CC(C)(C)C1,-72%,0%,-38%,-1%,-15%,-27%
SMILES,SMN2 splice up,ELG1 genotox,Rab9 prom act,FLuc counter,ELG1 repair inh,NPC1 promoter act
COc1ccc(-c2cc(C(=O)Nc3ccccc3F)on2)cc1,?,?,3.2µM*,-17%,?,1%
COc1ccc(CNC(=O)C(C#N)c2nc3ccccc3nc2N2CCCC2)cc1 (stereo unspecified),-19%,0%,2%,1%,5.8µM*,1%
Cc1ccc(NC(=O)Nc2nc3ccc(S(C)(=O)=O)cc3s2)cc1,.,-1%,-3%,-2%,-4%,-2%
CCOC(=O)CSc1nc(N)c(C(=O)Nc2ccc(N(C)C)cc2)s1,-4%,9%,-7%,8.5µM*,1%,0%
Cc1c(C(=O)OCC(=O)N2CCN(c3ccccc3)CC2)oc2ccccc12,.,-3%,.,.,?,.
COc1ccc(-n2c(=O)c3c(c4cc(OC)ccc4n3C)n(CCC(C)C)c2=O)cc1,.,.,.,1%,.,.
CN=c1scc(C)n1/N=C/c1ccc(O)c(O)c1O,-1%,?,17%,1.5µM*,?,2%
CC12COC3(C(=O)Nc4ccc5ccccc5c4)CC1CCC32C (stereo unspecified),11µM*,?,?,15µM*,?,?
Cc1cc(C)cc(Oc2ccc(N)cc2)c1,13µM*,22%,-1%,-8%,26%,1%
CCOC(=O)c1sc(Nc2ccc(F)cc2)nc1C,4%,9%,14%,-1%,11%,2%
CCOc1ccc(NC(=O)Cn2c(=O)n(Cc3ccc4c(c3)OCO4)c(=O)c3ccc(C(=O)NC4CCCCC4)cc32)cc1,5%,.,.,-3%,.,.
CCN(CC)S(=O)(=O)c1ccc(/C=C/C(=O)NC2CCCCC2)cc1,.,-13%,3%,0%,?,0%
Cc1csc(NC(=O)CSc2nnc(-c3ccncc3)o2)n1,3.2µM*,5%,?,-2%,?,25%
O=C(N/N=C/C(Br)=C\c1ccccc1)c1cccs1,.,?,1.6µM*,2.1µM*,?,2.2µM*
Fc1ccc(Nc2nc(-c3ccncc3)nc3ccccc23)cc1,-21%,0%,0%,-1%,2.3µM*,0%
O=C1CCC(=O)N1c1ccc(CSc2nc3ccccc3[nH]2)cc1,-9%,?,22%,?,?,13%
O=C(Nc1nc2ccccc2s1)C1CCN(S(=O)(=O)c2cc([N+](=O)[O-])ccc2Cl)CC1,.,-5%,-26%,-6%,-16%,-18%
CCCn1c(CN2CCN(C(=O)OCC)CC2)nc2cc([N+](=O)[O-])ccc21,.,-9%,-6%,-1%,2%,2%
O=C(Nc1ccc(OC(F)F)c(Cl)c1)c1cccc(OC(F)F)c1,-1%,-8%,20%,19µM*,?,12%
COc1ccccc1Nc1nn2c(=O)c3ccc(C(=O)NC4CCC(C)CC4)cc3nc2s1 (stereo unspecified),.,.,.,-1%,.,.
CCCC(C)NC(=O)c1ccc(-c2ccccc2)cc1 (stereo unspecified),.,?,1.8µM*,?,?,?
Cc1cc(OCC(=O)NCC(c2ccc(F)cc2)N2CCOCC2)ccc1Cl (stereo unspecified),.,-1%,-9%,-1%,-2%,-10%
